# Test results from the supplement of paper PMC8728848.
# The entries come from a sample that favours the strongest signals as a whole.
# B1: Siglec-9 (Homo sapiens), Q9Y336 (protein)
# chain: MLLLLLPLLWGRERAEGQTSKLLTMQSSVTVQEGLCVHVPCSFSYPSHGWIYPGPVVHGYWFREGANTDQDAPVATNNPARAVWEETRDRFHLLGDPHTKNCTLSIRDARRSDAGRYFFRMEKGSIKWNYKHHRLSVNVTALTHRPNILIPGTLESGCPQNLTCSVPWACEQGTPPMISWIGTSVSPLDPSTTRSSVLTLIPQPQDHGTSLTCQVTFPGASVTTNKTVHLNVSYPPQNLTMTVFQGDGTVSTVLGNGSSLSLPEGQSLRLVCAVDAVDSNPPARLSLSWRGLTLCPSQPSNPGVLELPWVHLRDAAEFTCRAQNPLGSQQVYLNVSLQSKATSGVTQGVVGGAGATALVFLSFCVIFVVVRSCRKKSARPAAGVGDTGIEDANAVRGSASQGPLTEPWAEDSPPDQPPPASARSSVGEGELQYASLSFQMVKPWDSRGQEATDTEYSEIKIHR
# B2: MGL (Homo sapiens), Q8IUN9 (protein)
# chain: MTRTYENFQYLENKVKVQGFKNGPLPLQSLLQRLCSGPCHLLLSLGLGLLLLVIICVVGFQNSKFQRDLVTLRTDFSNFTSNTVAEIQALTSQGSSLEETIASLKAEVEGFKQERQAGVSELQEHTTQKAHLGHCPHCPSVCVPVHSEMLLRVQQLVQDLKKLTCQVATLNNNASTEGTCCPVNWVEHQDSCYWFSHSGMSWAEAEKYCQLKNAHLVVINSREEQNFVQKYLGSAYTWMGLSDPEGAWKWVDGTDYATGFQNWKPGQPDDWQGHGLGGGEDCAHFHPDGRWNDDVCQRPYHWVCEAGLGQTSQESH
# Columns and labels:
# Assay in all cases: glycan array binding signal (z-score within array); higher = stronger binding
# Conditions in all cases: glycan notation: IUPAC condensed, linker removed
# [1] = biological target: Neu5Ac(a2-3)Gal(b1-3)]Neu5Ac(a2-3)Gal(b1-4)]GlcNAc
# How it was run: (§1)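 From the Consortium for Functional Glycomics database, 3228 arrays were curated, keeping only those whose protein sequence was available. Binding is given as a within-array Z-score averaged across arrays sharing a protein sequence and across linkers. Negative Z-scores can be read as non-binding.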
# Neu5Ac(a2-3)Gal(b1-4)Glc = biological target: Neu5Ac(a2-3)Gal(b1-4)Glc
# How it was run: as §1
# [2] = biological target: Neu5Ac(a2-3)Gal(b1-4)GlcNAc(b1-3)Gal(b1-4)GlcNAc(b1-3)[Neu5Ac(a2-3)Gal(b1-4)GlcNAc(b1-3)Gal(b1-4)GlcNAc(b1-6)]GalNAc
# How it was run: as §1
# [3] = biological target: Neu5Ac(a2-3)Gal(b1-4)GlcNAc6S
# How it was run: as §1
# [4] = biological target: Neu5Ac(a2-3)Gal(b1-4)[Fuc(a1-3)]GlcNAc
# How it was run: as §1
# [5] = biological target: Neu5Ac(a2-3)Gal(b1-4)[Fuc(a1-3)]GlcNAc(b1-2)Man
# How it was run: as §1
# [6] = biological target: Neu5Ac(a2-3)Gal(b1-4)[Fuc(a1-3)]GlcNAc6S
# How it was run: as §1
# [7] = biological target: Neu5Ac(a2-6)Gal(b1-4)GlcNAc(b1-3)Gal(b1-4)GlcNAc(b1-3)Gal(b1-4)GlcNAc(b1-2)Man(a1-3)[Neu5Ac(a2-6)Gal(b1-4)GlcNAc(b1-3)Gal(b1-4)GlcNAc(b1-3)Gal(b1-4)GlcNAc(b1-2)Man(a1-6)]GalNAc
# How it was run: as §1
# [8] = biological target: Neu5Ac(a2-6)Gal(b1-4)GlcNAc6S
# How it was run: as §1
# [9] = biological target: Neu5Ac(a2-8)Neu5Ac(a2-3)Gal(b1-4)GlcNAc
# How it was run: as §1
# [10] = biological target: Neu5Ac(a2-8)Neu5Ac(a2-3)[Gal(b1-3)GalNAc(b1-4)]Gal(b1-4)Glc
# How it was run: as §1
# [11] = biological target: Neu5Gc(a2-3)Gal(b1-3)GlcNAc
# How it was run: as §1
# [12] = biological target: Neu5Gc(a2-3)Gal(b1-4)[Fuc(a1-3)]GlcNAc
# How it was run: as §1
# [13] = biological target: Neu5Gc(a2-8)Neu5Gc(a2-3)Gal(b1-4)GlcNAc(b1-3)Gal(b1-4)GlcNAc
# How it was run: as §1
# Fuc(a1-2)Gal = biological target: Fuc(a1-2)Gal
# How it was run: as §1
# [14] = biological target: Fuc(a1-2)Gal(b1-3)GalNAc(a1-3)[Fuc(a1-2)]Gal(b1-4)Glc
# How it was run: as §1
# [15] = biological target: Fuc(a1-2)Gal(b1-3)GalNAc(b1-3)Gal(a1-4)Gal(b1-4)Glc
# How it was run: as §1
# [16] = biological target: Fuc(a1-2)Gal(b1-3)GlcNAc6S
# How it was run: as §1
# [17] = biological target: Fuc(a1-2)Gal(b1-3)[Fuc(a1-4)]GlcNAc(b1-2)Man(a1-3)[Fuc(a1-2)Gal(b1-3)[Fuc(a1-4)]GlcNAc(b1-2)Man(a1-6)]Man(b1-4)GlcNAc(b1-4)[Fuc(a1-6)]GlcNAc(b1-4)[Fuc(a1-6)]GlcNAc
# How it was run: as §1
# [18] = biological target: Fuc(a1-2)Gal(b1-4)GlcNAc(b1-3)Gal(b1-4)GlcNAc
# How it was run: as §1
# [19] = biological target: Fuc(a1-2)Gal(b1-4)GlcNAc(b1-6)GalNAc
# How it was run: as §1
# [20] = biological target: Fuc(a1-2)Gal(b1-4)[Fuc(a1-3)]GlcNAc(b1-3)[Neu5Ac(a2-6)Gal(b1-4)GlcNAc(b1-6)]Gal(b1-4)Glc
# How it was run: as §1
# Fuc(a1-2)Gal6S(b1-4)Glc = biological target: Fuc(a1-2)Gal6S(b1-4)Glc
# How it was run: as §1
# [21] = biological target: Fuc(a1-2)Gal6S(b1-4)Glc6S
# How it was run: as §1
# Fuc(a1-2)[Gal(a1-3)]Gal = biological target: Fuc(a1-2)[Gal(a1-3)]Gal
# How it was run: as §1
# [22] = biological target: Fuc(a1-2)[Gal(a1-3)]Gal(b1-3)GlcNAc(b1-2)Man(a1-3)[Fuc(a1-2)[Gal(a1-3)]Gal(b1-3)GlcNAc(b1-2)Man(a1-6)]Man(b1-4)GlcNAc(b1-4)GlcNAc
# How it was run: as §1
# [23] = biological target: Fuc(a1-2)[Gal(a1-3)]Gal(b1-4)Glc
# How it was run: as §1
# [24] = biological target: Fuc(a1-2)[GalNAc(a1-3)]Gal(b1-3)GlcNAc(b1-6)GalNAc
# How it was run: as §1
# [25] = biological target: Fuc(a1-2)[GalNAc(a1-3)]Gal(b1-4)GlcNAc(b1-6)GalNAc
# How it was run: as §1
# [26] = biological target: Fuc(a1-2)[GalNAc(a1-4)]Gal(b1-4)GlcNAc
# How it was run: as §1
# [27] = biological target: Fuc(a1-2)[GalNAc(b1-3)]Gal
# How it was run: as §1
# [28] = biological target: Fuc(a1-3)[Gal(b1-4)]GlcNAc(b1-6)[Gal(b1-3)GlcNAc(b1-3)]Gal(b1-4)Glc
# How it was run: as §1
# Gal(a1-2)Gal = biological target: Gal(a1-2)Gal
# How it was run: as §1
# [29] = biological target: Gal(a1-3)Gal(b1-4)GlcNAc(b1-2)Man
# How it was run: as §1
# [30] = biological target: Gal(a1-3)Gal(b1-4)GlcNAc(b1-6)GalNAc
# How it was run: as §1
# Gal(a1-4)Gal(b1-4)GlcNAc = biological target: Gal(a1-4)Gal(b1-4)GlcNAc
# How it was run: as §1
# Gal(b1-3)Gal(b1-4)GlcNAc = biological target: Gal(b1-3)Gal(b1-4)GlcNAc
# How it was run: as §1
# Gal(b1-3)GalNAc = biological target: Gal(b1-3)GalNAc
# How it was run: as §1
# [31] = biological target: Gal(b1-3)GlcNAc(a1-3)Gal(b1-4)GlcNAc
# How it was run: as §1
# [32] = biological target: Gal(b1-3)GlcNAc(b1-3)Gal(b1-4)GlcNAc(b1-2)[Gal(b1-3)GlcNAc(b1-3)Gal(b1-4)GlcNAc(b1-6)]Man(a1-6)[Gal(b1-3)GlcNAc(b1-3)Gal(b1-4)GlcNAc(b1-2)Man(a1-3)]Man(b1-4)GlcNAc(b1-4)[Fuc(a1-6)]GlcNAc
# How it was run: as §1
# [33] = biological target: Gal(b1-3)GlcNAc(b1-6)GalNAc
# How it was run: as §1
# Gal(b1-3)GlcNAc6S = biological target: Gal(b1-3)GlcNAc6S
# How it was run: as §1
# Gal(b1-4)GlcNAc = biological target: Gal(b1-4)GlcNAc
# How it was run: as §1
# [34] = biological target: Gal(b1-4)GlcNAc(b1-3)Gal(b1-3)GalNAc
# How it was run: as §1
binder,measurement,setting,value
B1,glycan array binding signal (z-score),[1],1.76
same,glycan array binding signal (z-score),Neu5Ac(a2-3)Gal(b1-4)Glc,1.09
same,glycan array binding signal (z-score),[2],-0.187
same,glycan array binding signal (z-score),[3],2.21
same,glycan array binding signal (z-score),[4],1.14
same,glycan array binding signal (z-score),[5],14.8
same,glycan array binding signal (z-score),[6],16.8
same,glycan array binding signal (z-score),[7],0.878
same,glycan array binding signal (z-score),[8],1.58
same,glycan array binding signal (z-score),[9],-0.259
same,glycan array binding signal (z-score),[10],-0.214
same,glycan array binding signal (z-score),[11],-0.028
same,glycan array binding signal (z-score),[12],0.005
same,glycan array binding signal (z-score),[13],-0.178
B2,glycan array binding signal (z-score),Fuc(a1-2)Gal,-0.232
same,glycan array binding signal (z-score),[14],-0.246
same,glycan array binding signal (z-score),[15],-0.242
same,glycan array binding signal (z-score),[16],-0.178
same,glycan array binding signal (z-score),[17],-0.238
same,glycan array binding signal (z-score),[18],-0.247
same,glycan array binding signal (z-score),[19],3.85
same,glycan array binding signal (z-score),[20],-0.247
same,glycan array binding signal (z-score),Fuc(a1-2)Gal6S(b1-4)Glc,-0.242
same,glycan array binding signal (z-score),[21],-0.254
same,glycan array binding signal (z-score),Fuc(a1-2)[Gal(a1-3)]Gal,-0.241
same,glycan array binding signal (z-score),[22],-0.249
same,glycan array binding signal (z-score),[23],-0.237
same,glycan array binding signal (z-score),[24],3.6
same,glycan array binding signal (z-score),[25],4.98
same,glycan array binding signal (z-score),[26],3.39
same,glycan array binding signal (z-score),[27],4.3
same,glycan array binding signal (z-score),[28],-0.251
same,glycan array binding signal (z-score),Gal(a1-2)Gal,-0.25
same,glycan array binding signal (z-score),[29],-0.252
same,glycan array binding signal (z-score),[30],3.79
same,glycan array binding signal (z-score),Gal(a1-4)Gal(b1-4)GlcNAc,-0.232
same,glycan array binding signal (z-score),Gal(b1-3)Gal(b1-4)GlcNAc,-0.245
same,glycan array binding signal (z-score),Gal(b1-3)GalNAc,-0.242
same,glycan array binding signal (z-score),[31],-0.245
same,glycan array binding signal (z-score),[32],-0.049
same,glycan array binding signal (z-score),[33],3.24
same,glycan array binding signal (z-score),Gal(b1-3)GlcNAc6S,-0.249
same,glycan array binding signal (z-score),Gal(b1-4)GlcNAc,-0.243
same,glycan array binding signal (z-score),[34],-0.27
